hcDAF-12 act: H. contortus DAF-12 nuclear receptor activators, primary screen, cell-based, luminescence, HEK293, lit1-tk-luc reporter; HEK293 hcDAF-12 lit1-tk-luc reporter; 0% DMSO, 100% Δ7-dafachronic acid; activation, % at 6.8 µM; hit rate 1.4% among 370,000; AID 652067, 2013;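 active means activation above the mean of all tested compounds plus 3 SD, cut at about 5.5% in these data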;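 further: 100% = response to 3 µM Δ7-dafachronic acid high control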
AHR activator: AHR activators, primary screen, cell-based, luminescence, luciferase reporter, human | Aryl hydrocarbon receptor (Homo sapiens), P35869 | AHR-responsive luciferase reporter cells | activation, % at 5 µM | hit rate 2.5% among 320,000 | AID 2796, 2010; in the data active means activation above about 47%;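 further: 0% = vehicle wells and 100% = reference agonist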
DAX1 inh-1: DAX1 (NR0B1) inhibitors on StAR promoter, primary screen, cell-based, luminescence, SF-1 (NR5A1), full-length DAX-1; hit rate 1.1% among 370,000; HEK293T StAR-luciferase reporter, SF-1/DAX-1 repression relief; inhibition, % at 6.8 µM; AID 652010, 2013;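 active means inhibition above the mean over all tested compounds plus 3 SD, cut at about 3.6% in these data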;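 further: 0% = DAX-1 cells with DMSO and 100% = cells lacking DAX-1 with DMSO; higher inhibition means more luminescence from relief of DAX-1 repression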
ssDAF-12 act: S. stercoralis DAF-12 nuclear receptor activators, primary screen, cell-based, luminescence, HEK293, GRIP1 co-expression, lit1-tk-luc; Nuclear hormone receptor DAF-12 (Strongyloides stercoralis); HEK293 ssDAF-12/GRIP1 lit1-tk-luc reporter; % of 3 µM dafachronic acid response; activation, % at 6.8 µM; hit rate 1% among 370,000; AID 652126, 2013;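 active means activation above the mean over all tested compounds plus 3 SD, cut at about 0.9% in these data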;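 further: 0% = DMSO-only wells and 100% = 3 µM delta7-dafachronic acid wells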
DAX1 inh-2: DAX1 (NR0B1) inhibitors, primary screen, cell-based, HEK293, Gal4-DAX1, luciferase luminescence. inhibition, % at 6.75 µM. Nuclear receptor subfamily 0 group B member 1 (Homo sapiens), P51843. hit rate 0.99% among 340,000. HEK293 Gal4-DAX1 luciferase reporter. AID 504766, 2011;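 active means inhibition above the mean over all tested compounds plus 3 SD, cut at about 4.2% in these data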;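 further: 0% = DAX1-transfected cells with DMSO and 100% = empty-vector control cells with DMSO; inhibition shows as a rise in luminescence from relieved DAX1 repression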
Target sequence (P51843 207-470 limits assumed): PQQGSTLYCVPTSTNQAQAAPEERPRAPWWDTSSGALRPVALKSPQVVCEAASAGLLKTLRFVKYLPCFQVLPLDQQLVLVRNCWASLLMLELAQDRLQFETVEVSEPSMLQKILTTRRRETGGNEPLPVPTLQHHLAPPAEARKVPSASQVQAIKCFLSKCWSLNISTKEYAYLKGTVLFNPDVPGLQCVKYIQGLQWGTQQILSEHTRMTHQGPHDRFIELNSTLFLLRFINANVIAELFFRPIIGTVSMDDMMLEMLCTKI
hgDAF12 agonist: H. glycines DAF-12 receptor agonists, primary screen, cell-based, luminescence, HEK293, GAL4 fusion, UAS-luciferase; HEK293 GAL4-hgDAF12 UAS-luciferase reporter, agonist luminescence; normalized to butyrate control; activation, % at 6.8 µM; hit rate 1.8% among 370,000;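 active means activation above a cutoff set at the mean of all screened compounds plus 3 SD, cut at about 10% in these data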;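 further: 0% = DMSO wells and 100% = sodium butyrate wells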
DAX1 conf: DAX1 (NR0B1) inhibitors relieving SF-1 repression, confirmation, cell-based, luminescence, HEK293T, full-length DAX-1, SF-1 activated StAR promoter; shares compounds with DAX1 inh-1; HEK293T StAR-promoter luciferase reporter, SF-1/DAX-1 repression; inhibition, % at 6.8 µM; hit rate 87% among 2,400; AID 652134, 2013;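 active means inhibition above the average of every tested compound plus 3 SD, cut at about 3.8% in these data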;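 further: 0% = DAX-1 cells with DMSO and 100% = no DAX-1 control cells with DMSO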
Target sequence (P51843 whole entry, looked up): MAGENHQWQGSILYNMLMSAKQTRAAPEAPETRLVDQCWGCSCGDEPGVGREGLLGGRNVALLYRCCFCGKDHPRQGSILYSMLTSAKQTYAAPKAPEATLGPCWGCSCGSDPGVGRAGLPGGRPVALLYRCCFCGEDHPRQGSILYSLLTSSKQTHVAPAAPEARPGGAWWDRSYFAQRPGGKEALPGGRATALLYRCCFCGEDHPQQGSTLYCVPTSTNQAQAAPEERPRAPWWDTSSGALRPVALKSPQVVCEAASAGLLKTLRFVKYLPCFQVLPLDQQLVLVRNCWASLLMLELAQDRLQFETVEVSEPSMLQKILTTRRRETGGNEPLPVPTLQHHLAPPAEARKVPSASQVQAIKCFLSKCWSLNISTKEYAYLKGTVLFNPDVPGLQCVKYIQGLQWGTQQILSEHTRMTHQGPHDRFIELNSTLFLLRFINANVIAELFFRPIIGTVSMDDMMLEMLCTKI
SF1 AF2mut Luc: StAR reporter signal changes without DAX1, counter-screen for DAX1 inhibitor project, cell-based, luminescence, AF-2 mutant SF-1, transactivation. inhibition, % at 6.8 µM. hit rate 78% among 2,400. HEK293 StAR-luciferase, SF-1 AF2 mutant. AID 652136, 2013. shares compounds with DAX1 inh-1;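 active means inhibition above the mean of all tested compounds plus 3 SD, cut at about 3% in these data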;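 further: 0% = DAX-1 transfected cells with DMSO and 100% = cells without DAX-1 with DMSO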
LXRb hcDAF ctr: LXR agonists, Gal4 luciferase reporter, confirmation, counter-screen for hcDAF-12 agonist project, cell-based, luminescence, HEK293, H. contortus campaign | activation, % at 6.8 µM | HEK293 Gal4-LXR tk-luc reporter, 24 h; normalized: DMSO 0%, positive control 100% | AID 743027, 2013 | shares compounds with hcDAF-12 act | 3,400 tested, under 10 active;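 active means mean percent activation of the reporter above a cutoff set as the average over tested compounds plus their standard deviation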
hcDAF12 ag: H. contortus DAF-12 receptor agonists, confirmation, cell-based, luminescence, HEK293, lit1-tk-luc, triplicate | HEK293 hcDAF-12 lit1-tk-luc reporter; % of Δ7-dafachronic acid response | activation, % at 6.8 µM | hit rate 61% among 3,400 | AID 743032, 2013 | shares compounds with hcDAF-12 act;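 active means mean activation across triplicate tests above the threshold derived from the earlier primary screen, cut at about 5.5% in these data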;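 further: 0% = DMSO only wells and 100% = 3 µM Δ7-dafachronic acid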
* hit, by the source's call; . = no result shown. This is a sample that favours compounds with a hit; in the whole collection about 5.7% have one here.

SMILES | hcDAF-12 act | AHR activator | DAX1 inh-1 | ssDAF-12 act | DAX1 inh-2 | hgDAF12 agonist | DAX1 conf | SF1 AF2mut Luc | LXRb hcDAF ctr | hcDAF12 ag
COc1ccc(OCCSc2ncccn2)cc1 | 6.9* | -0.8 | 4.8* | -0.6 | 2.0 | 12.3* | 11.2* | 7.8* | 1.1 | 6.6*
CC(C)c1cc(C(=O)Nc2cc(Cl)ccc2O)no1 | 1.8 | 18.9 | 3.2 | -0.5 | 2.2 | 8.9 | . | . | . | .
Cc1ccc(/C(N)=N/OC(=O)c2ccc(C)cc2Cl)cc1 | -3.4 | 23.2 | 0.1 | -1.9 | 2.3 | 0.0 | . | . | . | .
COc1cc(/C=C2/C(=N)N3N=C(CC(=O)N4CCOCC4)SC3=NC2=O)ccc1OCc1ccccc1F | . | 0.4 | . | . | 0.5 | . | . | . | . | .
CCNS(=O)(=O)c1ccc(OC)c(C)c1 | -0.8 | -0.1 | 0.0 | -2.0 | -0.5 | 0.5 | . | . | . | .
CCSc1nnc(NC(=O)c2ccccc2)s1 | 4.5 | 6.4 | 2.5 | 0.0 | 0.2 | 8.6 | . | . | . | .
O=C(NCCSc1ccccc1)c1ccc(Br)cc1 | 7.4* | 0.9 | 4.7* | -0.2 | 0.8 | 13.1* | 15.4* | 7.7* | 1.7 | 5.9*
C/C(=N\NC(=O)c1ccccc1O)c1ccc(NC(=O)c2ccccc2)cc1 | 7.4* | . | 6.0* | -0.3 | 0.0 | 11.6* | 2.8 | 2.3 | -0.1 | 2.2
O=C(CSc1ncccn1)N1CCN(S(=O)(=O)c2ccccc2)CC1 | -0.9 | 2.1 | 0.9 | -1.8 | -0.2 | -2.2 | . | . | . | .
CC(C)NC(=O)C1(C)CCN1C(=O)c1cccc(F)c1 (stereo not given) | -1.4 | . | -0.1 | -1.5 | . | 0.8 | . | . | . | .
O=C(NCC1CCCO1)c1ccc(N2CCCCC2)c([N+](=O)[O-])c1 (stereo not given) | 1.3 | 0.3 | -1.8 | -0.4 | 0.4 | 6.2 | . | . | . | .
CCCn1c(SCc2nc3ccccc3s2)n[nH]c1=O | 12.0* | 20.4 | 4.8* | 1.5* | 2.0 | 11.2* | 8.4* | 5.0* | 1.1 | 10.8*
Cc1[nH]n(-c2ccccc2)c(=O)c1N=Nc1ccc(C#N)cc1 | 3.2 | 29.9 | -0.3 | -0.4 | 2.7 | 3.4 | . | . | . | .
N/C(=N\C(=S)Nc1ccc2c(c1)OCO2)c1ccccc1 | 6.8* | . | 21.4* | 1.7* | . | 20.9* | 14.3* | 8.8* | 2.1 | 10.1*
COc1ccc2sc(NCc3ccccc3)nc2c1 | 7.1* | -0.2 | 6.5* | -0.1 | 1.5 | 5.6 | 7.1* | 6.6* | 0.7 | 4.1
Cc1ccc(-c2cc(-c3ccccc3)no2)c(O)c1 | 15.9* | 44.4 | 6.8* | 3.1* | -2.4 | 11.2* | 14.0* | 3.7* | 2.2 | 19.2*
CC1(C)C(=O)NCCN1C(=O)CCC(=O)O | 1.9 | 0.3 | 0.8 | -0.7 | 0.2 | -0.1 | . | . | . | .
Nc1ccccc1C=C1Cc2ccccc2C1=O | 13.0* | . | 7.7* | 3.2* | 2.5 | 21.6* | 17.0* | 7.4* | 1.3 | 10.7*
CC(=O)Nc1ccc(C(=O)N/N=C/c2cccnc2)cc1 | -1.1 | 1.0 | 0.3 | -1.2 | -0.6 | -1.0 | . | . | . | .
Nc1ccccc1-n1nc2ccc3ccccc3c2n1 | 18.1* | . | 9.6* | 3.1* | 4.6* | 19.7* | 14.9* | 8.5* | 2.6 | 23.1*
Cc1ccccc1-c1cc(-c2ccccc2O)on1 | 21.6* | 73.3* | 4.8* | 3.4* | 2.2 | 22.1* | 14.6* | 11.6* | 2.0 | 19.7*
Oc1ccccc1-c1cc(-c2ccccc2)no1 | 22.5* | 43.0 | 6.2* | 4.8* | 4.2 | 14.5* | 19.8* | 13.8* | 2.0 | 18.6*
Cc1ccc(C(=O)Nc2nccs2)cc1 | 12.3* | 24.2 | 6.6* | 2.4* | 2.1 | 12.3* | 10.0* | 6.4* | 1.2 | 13.9*
O=C(Nc1ccccc1)C1COc2ccccc2O1 (stereo not given) | 3.0 | 0.5 | 1.5 | -0.7 | 0.4 | 3.8 | . | . | . | .
COc1c(O)cc2oc(-c3ccc(O)cc3)cc(=O)c2c1O | 9.6* | 5.0 | 5.2* | 0.5 | 0.4 | 11.1* | 10.5* | 1.9 | 1.6 | 6.8*
SMILES | hcDAF-12 act | AHR activator | DAX1 inh-1 | ssDAF-12 act | DAX1 inh-2 | hgDAF12 agonist | DAX1 conf | SF1 AF2mut Luc | LXRb hcDAF ctr | hcDAF12 ag
Cc1ccc(Nc2nc(C(=O)NCC3CCCO3)cs2)cc1 (stereo not given) | -2.1 | 26.7 | 0.1 | -0.5 | 0.0 | 1.1 | . | . | . | .
O=C(CNC(=S)N(CCCN1CCOCC1)Cc1cccs1)NCc1ccccc1 | -1.0 | -2.1 | 0.2 | -1.0 | 0.4 | -1.7 | . | . | . | .
Cc1cccc(NC(=O)CSc2nnc(-c3n[nH]c4ccccc34)o2)c1 | -1.1 | 18.1 | 0.1 | -0.7 | -1.1 | 2.3 | . | . | . | .
COc1cc([N+](=O)[O-])ccc1NC(=O)Nc1cccnc1 | -0.1 | 7.3 | -2.7 | -1.1 | -0.3 | 5.3 | . | . | . | .
Cc1ccc(-c2noc(-c3cccs3)n2)cc1 | 8.9* | -5.4 | 6.2* | 0.5 | 3.2 | 16.3* | 16.4* | 11.1* | 2.2 | 15.5*
COc1ccc(N=Nc2cc(C)ccc2O)cc1 | 7.1* | -1.7 | 5.0* | 0.2 | 1.2 | 25.1* | 15.5* | 6.2* | 2.1 | 7.3*
O=C(O)c1ccc(-c2nc(-c3cccc(C(F)(F)F)c3)cs2)cc1 | -0.4 | . | 0.4 | -1.5 | 1.4 | -0.2 | . | . | . | .
Cc1ccc(C(=O)/C=C/Nc2ccccc2C(N)=O)cc1 | 7.0* | -16.0 | 4.7* | 1.8* | -2.1 | 11.6* | 12.4* | 7.0* | 1.9 | 7.0*
Cc1ccccc1NC(=O)c1ccc2nccnc2c1 | -1.6 | -2.0 | -0.2 | -0.9 | 0.2 | 0.6 | . | . | . | .

Screens (PubChem BioAssay)
